Assay results reported in article PMC7826789 (International Journal of Molecular Sciences, 2021).

test system: CAMKK2; settings: Compound Concentration (nM):1000
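Note: KINOMEscan scanMAX binding as percent activity remaining versus control; lower means stronger binding.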

SMILES	Percent Control [%]
COc1cc2ncnc(Nc3ccc4c(cnn4Cc4ccccc4)c3)c2cc1OC.Cl [GW282449A]	100
COC(=O)Nc1nc2ccc(Oc3ccc(NC(=O)Nc4cc(C(F)(F)F)ccc4F)cc3)cc2s1.Cl [GW693917A]	100
NS(=O)(=O)c1ccc(N/N=C2\C(=O)Nc3ccc(C(=O)NCc4ccncc4)cc32)cc1 [GW300657X]	65
Cl.O=C(Nc1ccc(Oc2ccc3[nH]c(NC(=O)c4ccco4)nc3c2)cc1)Nc1cc(C(F)(F)F)ccc1F [GW683134A]	100
COc1ccccc1-c1cc(/C=C2\C(=O)Nc3ncc(Br)cc32)cc(Br)c1O [GW442130X]	100
CN1CCN(C(=O)c2ccc(NC(=O)Nc3ccc(N(C)c4ccnc(Nc5ccc(CS(C)(=O)=O)cc5)n4)cc3)cc2)CC1.Cl [GW830263A]	100
Cc1cc(O)cc(C)c1/C=C/c1cncc(C(N)=O)c1 [GW435821X]	100

test system: CASK; settings: Compound Concentration (nM):1000

SMILES	Percent Control [%]
O=C(Nc1n[nH]c2nc(-c3ccc(O)cc3)c(Br)cc12)C1CC1 [SB-725317]	100
COc1cccc(-c2c[nH]c3c(N/N=C/c4ccncc4)ncnc23)c1 [GW814408X]	44
Cl.O=C(O[C@H]1CN[C@H](C#Cc2cc3ncnc(Nc4ccc5c(cnn5Cc5ccccc5)c4)c3s2)C1)N1CCOCC1 [GSK200398A]	100
CCS(=O)(=O)c1ccc(OC)c(Nc2ncc(-c3cccc(OC)c3)o2)c1 [GW580509X]	95
COc1ccc2cc(-c3c(-c4ccncc4)nc(-c4ccc(S(C)(=O)=O)cc4C)n3C)ccc2c1 [SB-633825]	84
COc1ccc(COc2ccc(Cc3cnc(N)nc3N)cc2OC)cc1 [GW632580X]	98
C[C@@H](Oc1cc(-n2cnc3ccc(OC4CCN(C)CC4)cc32)sc1C(N)=O)c1ccccc1Cl [GSK579289A]	11
CCS(=O)(=O)c1ccc(OC)c(Nc2ncc(-c3cccc(F)c3)o2)c1 [GW621970X]	90
COc1cc(N2CCN(C(C)C)CC2)ccc1Nc1nc(Nc2ccc(F)cc2C(=O)NC[C@@H](O)CO)c2cc[nH]c2n1 [GSK1392956A]	78
COc1cc2ncn(-c3cc(O[C@H](C)c4ccccc4Cl)c(C(N)=O)s3)c2cc1OC [GSK237701A]	88
Cl.O=C(Nc1ccc(Oc2ccc3[nH]c(NC(=O)c4ccccc4)nc3c2)cc1)Nc1cc(C(F)(F)F)ccc1F [GW709042A]	93
COc1cc(C)c(N(C)C(=O)CN(C)C)cc1Nc1nc(Nc2cccc(F)c2C(N)=O)c2cc[nH]c2n1 [GSK2219385]	100
CCc1ccc(Oc2nccc(-c3c(-c4ccc(F)cc4)ncn3C3CCNCC3)n2)cc1 [SB-242719]	83
CC1=C(C(=O)Nc2ccc3[nH]ncc3c2)C(c2ccc3ccccc3c2)CC(=O)N1 (centres unmarked) [GSK270822A]	86
Nc1ncnc2occ(-c3ccc(NC(=O)Nc4cc(C(F)(F)F)ccc4F)cc3)c12 [GW770249X]	95
O=C1Nc2ccc(C(=O)c3ccco3)cc2C1=Cc1cc(Cl)c(O)c(Cl)c1 [GW406108X]	87
COc1ccc2[nH]c3c4[nH]c5ccc(OC)cc5c4c4c(c3c2c1)C(=O)NC4=O [GW296115X]	100
CN(C)CCNC(=O)Nc1ccc(N(C)c2ccnc(Nc3ccc(CS(C)(=O)=O)cc3)n2)cc1.Cl [GW830900A]	91
Cl.c1ccc(Cc2nc3ccc(Nc4ncnc5ccccc45)cc3[nH]2)cc1 [GR269666A]	100
COc1ccc2c(-c3ccnc(Nc4cccc(OC(F)(F)F)c4)n3)cnn2n1 [GW810372X]	96
COc1cccc(-n2ncc3c(N/N=C/c4ccncc4)ncnc32)c1 [GW784752X]	68
COc1cc(/C=N/Nc2ncnc3[nH]ncc23)ccc1O [GW578748X]	63
NS(=O)(=O)c1ccc(N/N=C2\C(=O)Nc3ccc(C(=O)NCCc4c[nH]cn4)cc32)cc1 [GW300660X]	100
NS(=O)(=O)c1ccc(N/N=C2\C(=O)Nc3ccc(-c4cnco4)cc32)cc1 [GW276655]	84
NS(=O)(=O)c1ccc(Nc2ncc(-c3ccccc3)o2)cc1 [GW572399X]	94
